Laboratory results as given in PubChem BioAssay AID1159580 (chemical genetic matrix, 2015).
Several values for one entry are separate records, joined by “and”; a condition that tells them apart may be missing. Identical values can stand only once. Out of some 5,500 compounds screened, about 2,000 (36%) were called active. Not shown: some 18% with an inconclusive outcome. No stated cut-off is given here; in the data, active means normalized growth mostly below about 0.91 (no sharp cut-off); inconclusive means no clear call, values can overlap the other calls; inactive means mostly above about 0.92. Some of the results follow.

Assay: chemical genetic growth profiling, strain panel (AID 1159580);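 further: tested at 20 µM; growth read once vehicle control cultures reached saturation at 30 °C; 1 = growth at the plate median or of vehicle wells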
Conditions: growth OD

Measured: normalized growth

NNc1nncc2ccccc12
inactive: S. cerevisiae deletion strains, locus YJR066W, strain TOR1, stronger effect = lower value 0.919 | S. cerevisiae deletion strains, locus YJR075W, strain HOC1, stronger effect = lower value 0.996 | S. cerevisiae deletion strains, locus YKL009W, strain mrt4, stronger effect = lower value 0.96 | S. cerevisiae deletion strains, locus YKL068W, stronger effect = lower value 0.997 | S. cerevisiae deletion strains, locus YKL085W, strain MDH1 (second series), stronger effect = lower value 0.989 | S. cerevisiae deletion strains, locus YKL085W, strain MDH1, stronger effect = lower value 0.989 | S. cerevisiae deletion strains, locus YKL160W, strain elf1, stronger effect = lower value 0.995 | S. cerevisiae deletion strains, locus YKL190W, strain CNB1, stronger effect = lower value 1 | S. cerevisiae deletion strains, locus YKR001C, strain vps1, stronger effect = lower value 1 | S. cerevisiae deletion strains, locus YKR026C, strain gcn3, stronger effect = lower value 0.998 | S. cerevisiae deletion strains, locus YKR091W, strain srl3, stronger effect = lower value 0.997 | S. cerevisiae deletion strains, locus YLL001W, strain dnm1, stronger effect = lower value 0.979 | S. cerevisiae deletion strains, locus YLL026W, stronger effect = lower value 1 | S. cerevisiae deletion strains, locus YLL041C, strain sdh2, stronger effect = lower value 0.994 | S. cerevisiae deletion strains, locus YLR027C, strain aat2, stronger effect = lower value 1 | S. cerevisiae deletion strains, locus YLR039C, strain RIC1, stronger effect = lower value 0.989 | S. cerevisiae deletion strains, locus YLR058C, strain SHM2, stronger effect = lower value 1.01 | S. cerevisiae deletion strains, locus YLR102C, strain apc9, stronger effect = lower value 0.991 | S. cerevisiae deletion strains, locus YLR113W, strain HOG1, stronger effect = lower value 1.06 | S. cerevisiae deletion strains, locus YLR221C, strain rsa3, stronger effect = lower value 0.969 | S. cerevisiae deletion strains, locus YLR258W, strain gsy2, stronger effect = lower value 0.991 | S. cerevisiae deletion strains, locus YLR262C, strain YPT6 (second series), stronger effect = lower value 1 | S. cerevisiae deletion strains, locus YLR262C, strain YPT6, stronger effect = lower value 1.07 | S. cerevisiae deletion strains, locus YLR268W, strain sec22, stronger effect = lower value 0.954 | S. cerevisiae deletion strains, locus YLR320W, strain mms22, stronger effect = lower value 0.991 | S. cerevisiae deletion strains, locus YLR330W, strain CHS5, stronger effect = lower value 1.01 | S. cerevisiae deletion strains, locus YLR342W, strain FKS1 (second series), stronger effect = lower value 0.934 | S. cerevisiae deletion strains, locus YLR342W, strain FKS1, stronger effect = lower value 1.01 | S. cerevisiae deletion strains, locus YLR357W, strain rsc2, stronger effect = lower value 0.981 | S. cerevisiae deletion strains, locus YLR370C, strain arc18, stronger effect = lower value 0.977 | S. cerevisiae deletion strains, locus YLR371W, strain rom2, stronger effect = lower value 0.989 | S. cerevisiae deletion strains, locus YLR384C, strain iki3, stronger effect = lower value 0.985 | S. cerevisiae deletion strains, locus YLR418C, strain cdc73, stronger effect = lower value 0.96 | S. cerevisiae deletion strains, locus YML016C, strain PPZ1, stronger effect = lower value 0.995 | S. cerevisiae deletion strains, locus YML032C, strain rad52, stronger effect = lower value 0.985 | S. cerevisiae deletion strains, locus YML120C, strain ndi1, stronger effect = lower value 0.981 | S. cerevisiae deletion strains, locus YML124C, strain tub3, stronger effect = lower value 0.996 | S. cerevisiae deletion strains, locus YMR058W, strain fet3, stronger effect = lower value 0.996 | S. cerevisiae deletion strains, locus YMR078C, strain ctf18, stronger effect = lower value 0.993 | S. cerevisiae deletion strains, locus YMR125W, strain sto1, stronger effect = lower value 1.01 | S. cerevisiae deletion strains, locus YMR129W, stronger effect = lower value 0.996 | S. cerevisiae deletion strains, locus YMR205C, strain PFK2, stronger effect = lower value 0.998 | S. cerevisiae deletion strains, locus YMR223W, strain ubp8, stronger effect = lower value 0.975 | S. cerevisiae deletion strains, locus YMR231W, strain pep5, stronger effect = lower value 0.995 | S. cerevisiae deletion strains, locus YMR263W, strain SAP30, stronger effect = lower value 1 | S. cerevisiae deletion strains, locus YMR307W, strain GAS1, stronger effect = lower value 1.02 and 0.998 | S. cerevisiae deletion strains, locus YNL067W, strain RPL9B, stronger effect = lower value 1.01 | S. cerevisiae deletion strains, locus YNL071W, strain lat1, stronger effect = lower value 1.01 | S. cerevisiae deletion strains, locus YNL153C, strain GIM3, stronger effect = lower value 0.986 and 0.997 | S. cerevisiae deletion strains, locus YNL175C, strain NOP13, stronger effect = lower value 1.01 | S. cerevisiae deletion strains, locus YNL183C, strain NPR1, stronger effect = lower value 0.945 | S. cerevisiae deletion strains, locus YNL197C, strain WHI3, stronger effect = lower value 1.01 | S. cerevisiae deletion strains, locus YNL209W, strain ssb2, stronger effect = lower value 0.99 | S. cerevisiae deletion strains, locus YNL224C, strain SQS1, stronger effect = lower value 1.03 | S. cerevisiae deletion strains, locus YNL233W, strain BNI4, stronger effect = lower value 0.997 | S. cerevisiae deletion strains, locus YNL248C, strain rpa49, stronger effect = lower value 1.03 | S. cerevisiae deletion strains, locus YNL250W, strain rad50, stronger effect = lower value 0.988 | S. cerevisiae deletion strains, locus YNL271C, strain bni1, stronger effect = lower value 0.993 | S. cerevisiae deletion strains, locus YNL298W, strain CLA4, stronger effect = lower value 0.986 | S. cerevisiae deletion strains, locus YNL307C, strain MCK1, stronger effect = lower value 0.991 | S. cerevisiae deletion strains, locus YNL322C, strain KRE1 (second series), stronger effect = lower value 0.98 | S. cerevisiae deletion strains, locus YNR049C, strain mso1, stronger effect = lower value 0.999 | S. cerevisiae deletion strains, locus YNR052C, strain pop2, stronger effect = lower value 0.985 | S. cerevisiae deletion strains, locus YOL012C, strain htz1 1.31 | S. cerevisiae deletion strains, locus YOL147C, strain pex11, stronger effect = lower value 1 | S. cerevisiae deletion strains, locus YOR001W, strain rrp6, stronger effect = lower value 0.995 | S. cerevisiae deletion strains, locus YOR061W, strain CKA2, stronger effect = lower value 1.01 | S. cerevisiae deletion strains, locus YOR069W, strain VPS5, stronger effect = lower value 1 | S. cerevisiae deletion strains, locus YOR070C, strain gyp1, stronger effect = lower value 0.998 | S. cerevisiae deletion strains, locus YOR080W, strain dia2, stronger effect = lower value 0.997 | S. cerevisiae deletion strains, locus YOR083W, strain WHI5 (second series), stronger effect = lower value 1.03 | S. cerevisiae deletion strains, locus YOR083W, strain WHI5, stronger effect = lower value 1.01 | S. cerevisiae deletion strains, locus YOR106W, strain vam3, stronger effect = lower value 1 | S. cerevisiae deletion strains, locus YOR136W, strain idh2, stronger effect = lower value 0.988 | S. cerevisiae deletion strains, locus YOR144C, strain elg1, stronger effect = lower value 1 | S. cerevisiae deletion strains, locus YOR184W, strain ser1, stronger effect = lower value 0.958 | S. cerevisiae deletion strains, locus YOR231W, strain MKK1, stronger effect = lower value 1.02 | S. cerevisiae deletion strains, locus YOR265W, strain rbl2, stronger effect = lower value 0.989 | S. cerevisiae deletion strains, locus YOR270C, strain vph1, stronger effect = lower value 0.996 | S. cerevisiae deletion strains, locus YOR290C, strain snf2, stronger effect = lower value 0.942 | S. cerevisiae deletion strains, locus YOR316C, strain cot1, stronger effect = lower value 1 | S. cerevisiae deletion strains, locus YPL051W, strain arl3, stronger effect = lower value 1 | S. cerevisiae deletion strains, locus YPL055C, strain LGE1, stronger effect = lower value 1 | S. cerevisiae deletion strains, locus YPL078C, strain atp4, stronger effect = lower value 0.991 | S. cerevisiae deletion strains, locus YPL106C, strain sse1, stronger effect = lower value 0.941 | S. cerevisiae deletion strains, locus YPL240C, strain hsp82, stronger effect = lower value 0.987 | S. cerevisiae deletion strains, locus YPL241C, strain CIN2, stronger effect = lower value 0.998 | S. cerevisiae deletion strains, locus YPL256C, strain CLN2, stronger effect = lower value 1.04 | S. cerevisiae deletion strains, locus YPR119W, strain clb2, stronger effect = lower value 1 | S. cerevisiae deletion strains, locus YPR141C, strain kar3, stronger effect = lower value 1.01 | S. cerevisiae deletion strains, locus YPR163C, strain tif3, stronger effect = lower value 1.01 | S. cerevisiae deletion strains, locus YPR167C, strain met16, stronger effect = lower value 0.995 | S. cerevisiae deletion strains, strain wtn01, stronger effect = lower value 0.965 | S. cerevisiae strains, strain wild type, stronger effect = lower value 1.01
